The text below walks through data of ChEMBL document CHEMBL2218924, “A broad activity screen in support of a chemogenomic map for kinase signalling research and drug discovery” (Biochem J, 2013).

For assay [1], the target named is T1, Serine/threonine-protein kinase BRSK2 (Homo sapiens) (UniProt Q8IWQ3).
T1 sequence (whole entry): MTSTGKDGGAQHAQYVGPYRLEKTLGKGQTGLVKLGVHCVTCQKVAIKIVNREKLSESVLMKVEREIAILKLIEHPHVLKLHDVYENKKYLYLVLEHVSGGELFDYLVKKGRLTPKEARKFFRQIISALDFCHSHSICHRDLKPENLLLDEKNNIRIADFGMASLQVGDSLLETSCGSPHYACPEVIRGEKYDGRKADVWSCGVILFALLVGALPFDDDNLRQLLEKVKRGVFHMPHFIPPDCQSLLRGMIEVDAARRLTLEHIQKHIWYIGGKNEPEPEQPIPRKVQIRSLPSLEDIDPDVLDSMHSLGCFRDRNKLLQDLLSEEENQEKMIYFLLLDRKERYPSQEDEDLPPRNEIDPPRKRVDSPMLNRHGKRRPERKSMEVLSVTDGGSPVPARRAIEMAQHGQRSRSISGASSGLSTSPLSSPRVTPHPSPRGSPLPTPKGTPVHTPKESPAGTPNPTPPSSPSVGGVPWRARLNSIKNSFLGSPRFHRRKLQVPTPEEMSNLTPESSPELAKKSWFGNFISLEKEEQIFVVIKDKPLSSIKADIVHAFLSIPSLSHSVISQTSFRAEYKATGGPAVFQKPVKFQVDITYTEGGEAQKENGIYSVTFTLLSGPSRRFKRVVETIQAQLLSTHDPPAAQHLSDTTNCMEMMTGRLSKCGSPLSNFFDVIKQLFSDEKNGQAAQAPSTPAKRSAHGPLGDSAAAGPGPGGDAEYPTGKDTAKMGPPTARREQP
Conditions: at 1 µM.

The target of assay [2] is T1, Serine/threonine-protein kinase BRSK2 (Homo sapiens). Particulars: at 10 µM.
Assay [3] addresses T2, Cyclin-dependent kinase 1/cyclin B1 (Homo sapiens) (UniProt P06493+P14635). Conditions: at 1 µM.
Assay [4] concerns the target T2, Cyclin-dependent kinase 1/cyclin B1 (Homo sapiens). Particulars: at 10 µM.
Assay [5] addresses T3, Cyclin-dependent kinase 2/cyclin A (Homo sapiens) (UniProt P24941+P20248+P78396). Conditions: at 1 µM.
The target of assay [6] is T3, Cyclin-dependent kinase 2/cyclin A (Homo sapiens). Conditions: at 10 µM.
Assay [7] addresses T4, Cyclin-dependent kinase 2/cyclin E (Homo sapiens) (UniProt P24864+P24941+O96020). Conditions: at 1 µM.
Assay [8] concerns the target T4, Cyclin-dependent kinase 2/cyclin E (Homo sapiens). Conditions: at 10 µM.
In assay [9] the target is T5, CDK3/cyclin E (Homo sapiens) (UniProt P24864+O96020+Q00526). Conditions: at 1 µM.
T5 sequence (O96020 whole entry, looked up): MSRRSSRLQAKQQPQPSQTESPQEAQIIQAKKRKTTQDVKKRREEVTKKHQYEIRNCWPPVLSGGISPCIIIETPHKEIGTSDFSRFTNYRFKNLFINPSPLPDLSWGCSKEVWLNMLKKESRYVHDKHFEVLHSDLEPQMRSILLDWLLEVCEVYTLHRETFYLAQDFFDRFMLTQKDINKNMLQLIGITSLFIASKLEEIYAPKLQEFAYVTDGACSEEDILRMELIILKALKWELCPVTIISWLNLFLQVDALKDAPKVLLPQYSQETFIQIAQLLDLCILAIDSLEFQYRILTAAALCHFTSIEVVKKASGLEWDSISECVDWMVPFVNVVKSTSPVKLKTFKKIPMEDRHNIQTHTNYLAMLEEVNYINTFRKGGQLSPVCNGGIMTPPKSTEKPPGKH
T5 sequence (P24864 whole entry, looked up): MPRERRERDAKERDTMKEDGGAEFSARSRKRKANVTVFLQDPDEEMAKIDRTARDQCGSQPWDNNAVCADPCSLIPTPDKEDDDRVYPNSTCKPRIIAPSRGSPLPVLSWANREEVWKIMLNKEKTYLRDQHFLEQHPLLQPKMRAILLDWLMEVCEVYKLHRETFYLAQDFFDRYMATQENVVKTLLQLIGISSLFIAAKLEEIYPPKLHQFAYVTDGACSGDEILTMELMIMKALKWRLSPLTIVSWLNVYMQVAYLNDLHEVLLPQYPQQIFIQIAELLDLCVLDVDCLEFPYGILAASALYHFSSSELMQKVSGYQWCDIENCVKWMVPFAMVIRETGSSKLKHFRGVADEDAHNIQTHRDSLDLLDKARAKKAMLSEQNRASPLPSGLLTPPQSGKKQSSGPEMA
T5 sequence (Q00526 whole entry, looked up): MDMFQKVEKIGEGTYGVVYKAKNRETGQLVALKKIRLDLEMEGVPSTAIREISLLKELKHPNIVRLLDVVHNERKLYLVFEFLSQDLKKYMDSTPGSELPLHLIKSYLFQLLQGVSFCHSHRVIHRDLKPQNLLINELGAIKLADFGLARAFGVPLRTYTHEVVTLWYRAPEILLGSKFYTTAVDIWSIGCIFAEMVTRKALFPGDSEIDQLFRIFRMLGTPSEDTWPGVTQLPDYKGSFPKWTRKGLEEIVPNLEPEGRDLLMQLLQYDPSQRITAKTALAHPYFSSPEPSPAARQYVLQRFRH
The target in assay [10] is T5, CDK3/cyclin E (Homo sapiens). Particulars: at 10 µM.
In assay [11] the target is T6, Cyclin-dependent kinase 5/CDK5 activator 1 (Homo sapiens) (UniProt Q00535+Q15078). Conditions: at 1 µM.
Assay [12] addresses T6, Cyclin-dependent kinase 5/CDK5 activator 1 (Homo sapiens). Conditions: at 10 µM.
Assay [13] has the same target. Conditions: at 1 µM. This is another data set of the same source.
The target is the same in assay [14]. Conditions: at 10 µM. The source holds these as a separate data set.
Target sequence in this assay (Q00535 whole entry): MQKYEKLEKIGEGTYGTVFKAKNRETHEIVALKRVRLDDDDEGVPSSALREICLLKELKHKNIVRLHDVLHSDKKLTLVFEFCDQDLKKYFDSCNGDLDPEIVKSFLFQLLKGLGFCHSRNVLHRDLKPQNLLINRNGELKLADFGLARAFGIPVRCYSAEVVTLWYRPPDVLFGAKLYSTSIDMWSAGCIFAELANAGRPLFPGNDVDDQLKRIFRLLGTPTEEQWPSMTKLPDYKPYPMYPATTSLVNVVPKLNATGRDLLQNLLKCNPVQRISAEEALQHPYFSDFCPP
Target sequence in this assay (Q15078 99-307 partner limits assumed): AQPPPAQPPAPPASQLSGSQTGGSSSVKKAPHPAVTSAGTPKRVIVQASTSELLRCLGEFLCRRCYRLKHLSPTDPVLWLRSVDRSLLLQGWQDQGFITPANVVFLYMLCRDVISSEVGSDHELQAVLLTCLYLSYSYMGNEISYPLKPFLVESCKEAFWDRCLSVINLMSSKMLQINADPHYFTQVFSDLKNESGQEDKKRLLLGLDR
Assay [15] deals with T7, CDK6/cyclin D3 (Homo sapiens) (UniProt P30281+Q00534). Particulars: at 1 µM.
The target in assay [16] is T7, CDK6/cyclin D3 (Homo sapiens). Conditions: at 10 µM.
For assay [17], the target named is T8, Cyclin-dependent kinase 7/ cyclin H (Homo sapiens) (UniProt P51946+P50613). Conditions: at 1 µM.
Assay [18] deals with T8, Cyclin-dependent kinase 7/ cyclin H (Homo sapiens). Conditions: at 10 µM.
The target of assay [19] is T9, Serine/threonine-protein kinase BRSK1 (Homo sapiens) (UniProt Q8TDC3).
T9 sequence (whole entry): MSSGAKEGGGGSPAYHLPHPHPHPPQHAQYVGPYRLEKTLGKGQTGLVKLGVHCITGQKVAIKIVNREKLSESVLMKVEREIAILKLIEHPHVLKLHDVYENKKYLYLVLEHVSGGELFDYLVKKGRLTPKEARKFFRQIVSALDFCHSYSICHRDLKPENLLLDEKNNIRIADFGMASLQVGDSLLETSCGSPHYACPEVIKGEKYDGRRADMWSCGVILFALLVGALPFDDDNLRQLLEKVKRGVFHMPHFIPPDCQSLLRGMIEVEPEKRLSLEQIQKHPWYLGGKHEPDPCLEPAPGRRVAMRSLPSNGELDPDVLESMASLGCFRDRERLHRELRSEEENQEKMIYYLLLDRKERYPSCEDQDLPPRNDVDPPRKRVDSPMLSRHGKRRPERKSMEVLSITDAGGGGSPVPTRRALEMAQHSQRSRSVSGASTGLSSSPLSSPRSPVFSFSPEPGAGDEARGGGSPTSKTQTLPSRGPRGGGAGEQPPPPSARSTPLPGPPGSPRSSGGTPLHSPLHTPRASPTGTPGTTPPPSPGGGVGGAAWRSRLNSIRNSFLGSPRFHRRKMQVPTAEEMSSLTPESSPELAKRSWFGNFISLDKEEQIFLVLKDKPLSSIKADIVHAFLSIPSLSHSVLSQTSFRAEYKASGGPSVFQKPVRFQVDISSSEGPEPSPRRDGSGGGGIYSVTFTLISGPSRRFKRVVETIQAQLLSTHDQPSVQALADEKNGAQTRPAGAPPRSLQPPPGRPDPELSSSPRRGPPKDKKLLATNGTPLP
Particulars: at 1 µM.

Assay [20] deals with T9, Serine/threonine-protein kinase BRSK1 (Homo sapiens). Particulars: at 10 µM.

T2 sequence (P06493 whole entry, looked up): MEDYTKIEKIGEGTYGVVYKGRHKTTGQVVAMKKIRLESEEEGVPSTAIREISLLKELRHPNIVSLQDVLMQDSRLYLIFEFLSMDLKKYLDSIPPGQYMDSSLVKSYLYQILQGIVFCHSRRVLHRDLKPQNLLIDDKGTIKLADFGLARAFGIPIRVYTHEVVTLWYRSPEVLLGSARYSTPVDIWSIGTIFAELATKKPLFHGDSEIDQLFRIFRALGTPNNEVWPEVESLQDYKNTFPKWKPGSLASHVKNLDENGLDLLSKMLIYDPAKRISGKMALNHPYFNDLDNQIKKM
T2 sequence (P14635 whole entry, looked up): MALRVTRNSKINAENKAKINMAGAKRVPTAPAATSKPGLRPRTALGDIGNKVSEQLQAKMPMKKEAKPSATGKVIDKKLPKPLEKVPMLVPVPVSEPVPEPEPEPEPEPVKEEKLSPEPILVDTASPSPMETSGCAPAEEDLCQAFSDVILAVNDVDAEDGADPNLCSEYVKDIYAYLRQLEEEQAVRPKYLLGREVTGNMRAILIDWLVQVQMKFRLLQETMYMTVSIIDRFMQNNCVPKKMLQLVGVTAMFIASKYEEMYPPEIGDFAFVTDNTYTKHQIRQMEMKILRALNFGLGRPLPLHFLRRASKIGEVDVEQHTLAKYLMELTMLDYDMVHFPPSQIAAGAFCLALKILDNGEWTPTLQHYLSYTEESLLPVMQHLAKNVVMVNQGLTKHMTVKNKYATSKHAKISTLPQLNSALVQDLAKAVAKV

Take `Cc1cc2ncc(-c3ccccc3)nc2cc1C`: the residual activity was 103% in assay [1]; 97% in assay [2]; 104% in [3]; 103% in assay [4]; 135% in [5]; 82% in assay [6]. Moreover, the residual activity is 100% in assay [7]; 104% in assay [8]; 96% in assay [9]; 90% in assay [10]; 102% in assay [11]; 94% in [12]. Moreover, the residual activity in assay [13] is 93%; in [14], 110%; in [15], 107%; in assay [16], 88%; in assay [17] it was 102%; in assay [18], 97%.

Regarding `CN(C)c1ccc(/C=C2\C(=O)Nc3ccccc32)cc1`, the residual activity worked out at 83% in [19]; 69% in assay [20]; 90% in assay [1]; 61% in assay [2]; 97% in assay [3]; 112% in [4]. In addition, the residual activity in assay [5] turned out to be 111%; in [6], 91%; in assay [7], 111%; in assay [8], 103%; in [10] it was 89%; in [11] it was 106%. For the same molecule, the residual activity in assay [12] came out at 87%; in assay [13], 102%; in assay [14], 96%; in assay [15] it was 102%; in [16], 50%; in [17], 88%. In addition, in assay [18], the residual activity amounted to 80%.

Turning to `CO[C@H]1C[C@@H]2CC[C@@H](C)[C@@](O)(O2)C(=O)C(=O)N2CCCC[C@H]2C(=O)O[C@H]([C@H](C)C[C@@H]2CC[C@@H](O)[C@H](OC)C2)CC(=O)[C@H](C)/C=C(\C)[C@@H](O)[C@@H](OC)C(=O)[C@H](C)C[C@H](C)/C=C/C=C/C=C/1C`, the residual activity came out at 70% in assay [19]; 68% in assay [20]; 97% in [1]; 139% in [2]; 120% in assay [3]; 108% in assay [4]. In addition, the residual activity in assay [5] came to 129%; in assay [6], 113%; in assay [7], 105%; in [8], 96%; in assay [9], 90%; in [10], 86%. Also, the residual activity in assay [11] stood at 90%; in assay [12], 92%; in [13] it was 78%; in assay [14], 100%; in assay [15] it was 88%; in assay [16], 89%. Besides, the residual activity in assay [17] was 88%; in assay [18], 94%.

`COc1cc2ncc(-c3ccccc3)nc2cc1OC`: the residual activity was 96% in assay [19]; 86% in assay [20]; 80% in assay [1]; 67% in assay [2]; 129% in [5]; 96% in assay [9]. The residual activity in assay [10] stood at 91%; in assay [14], 93%; in [17], 95%; in assay [18] it was 91%.

With `c1ccc(-c2n[nH]cc2-c2ccnc3ccccc23)nc1`, the residual activity in assay [19] came to 104%; in [20], 58%; in assay [8], 94%; in assay [9], 83%; in assay [10] it was 79%; in assay [11] it was 83%. The figures for the residual activity in [12], in [17] and in assay [18] were 63%, 98% and 95%, respectively.

Take `COc1cc2ncnc(Nc3ccc(O)c(Br)c3)c2cc1OC`: the residual activity was determined as 17% in assay [19]; 22% in [20]; 91% in assay [1]; 34% in [2]; 100% in assay [3]; 68% in assay [4]. The residual activity was 42% in [6]; 102% in assay [7]; 88% in assay [8]; 84% in [9]; 71% in assay [10]; 84% in [11]. In addition, the residual activity in assay [12] came out at 51%; in [13], 98%; in [14], 67%; in assay [15], 87%; in assay [16] it was 86%; in [17], 81%. In addition, in assay [18], the residual activity turned out to be 78%.

Regarding `O=C1NC(=O)/C(=C\c2ccc3nccnc3c2)S1`, the residual activity in assay [19] stood at 59%; in assay [20], 65%; in [1] it was 78%; in [2] it was 77%; in [3], 79%; in assay [4] it was 31%. Besides, the residual activity in [5] turned out to be 132%; in assay [6] it was 47%; in [7] it was 94%; in assay [8], 98%; in assay [9], 96%; in assay [10], 68%. Besides, the residual activity in assay [11] came out at 96%; in assay [12] it was 64%; in assay [13] it was 97%; in [14] it was 74%; in assay [15], 91%; in assay [16], 86%. Moreover, the residual activity in assay [17] came to 89%; in [18], 80%.

As for `Oc1c2ccccc2c2c3c(cccc13)N=N2`, the residual activity in assay [19] stood at 38%; in [20] it was 29%; in assay [1] it was 64%; in assay [2], 9%; in [3], 52%; in [4], 35%. The residual activity came to 59% in [5]; 36% in assay [6]; 8% in assay [7]; 3% in [8]; 26% in assay [9]; 14% in assay [10]. The residual activity came out at 76% in assay [15], 31% in assay [16], 75% in assay [17] and 24% in [18].

`c1ccc(-c2n[nH]c3c2oc2ccccc23)cc1`: the residual activity stood at 114% in assay [1]; 73% in assay [2]; 94% in assay [3]; 75% in [4]; 128% in assay [5]; 64% in assay [6]. In addition, the residual activity in [8] is 60%; in assay [9], 98%; in [10], 41%; in assay [11], 67%; in assay [12], 27%; in assay [13], 77%. Besides, the residual activity in assay [14] amounted to 31%; in assay [15] it was 75%; in [16], 30%; in [17] it was 84%; in assay [18], 91%.
